These results are taken from PubChem BioAssay (NCATS).

Experiment [1] can be described thus: qHTS Assay for Identification of Small Molecule Agonists for Hypoxia Response Element Signaling Pathway (AID 914; active means well fitted activation curve with a large enough effect in the signal ratio, with a control signal flat, not every such curve was filed as active; the % refers to the signal ratio). To be noted: ME-180 HRE-bla reporter, beta-lactamase ratio, CoCl2, 17 h; activation: stronger effect = higher value. A digest of the protocol:
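Cells were plated overnight, pin-dosed with compound in a titration series, co-stimulated with EC50 CoCl2 and incubated 17 hours at 37 degrees Celsius. CCF4 substrate was then loaded, and AC50 values came from the 460nm/530nm ratio.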
In general terms: qHTS replaces the single test concentration by a dilution series.

The test system of a further experiment is AS120. The experiment is described as follows: qHTS profiling for inhibitors of Plasmodium falciparum proliferation (AID 504749). To be noted: P. falciparum in erythrocytes, SYBR Green DNA, 72 h; series mostly up to 28.7 µM. A digest of the protocol:
(§1)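 Quantitative HTS: compounds pinned into medium, infected erythrocytes added (0.3% parasitemia, 2.5% hematocrit), 72 h culture at 37 C under 5% CO2. Saponin/Triton lysis with SYBR Green I, overnight RT, then fluorescence read.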

Another experiment deals with ATS189. The experiment is described as above. To be noted: P. falciparum in erythrocytes, SYBR Green DNA, 72 h; series mostly up to 28.7 µM. A digest of the protocol:
as §1

The test system of a further experiment is CP185. The description is as above. To be noted: P. falciparum in erythrocytes, SYBR Green DNA, 72 h; series mostly up to 28.7 µM. The gist of the method:
as §1

For another experiment, the system named is CP191. The description is as above. To be noted: P. falciparum in erythrocytes, SYBR Green DNA, 72 h; series mostly up to 28.7 µM. A digest of the protocol:
as §1

A further experiment relates to CP192. Described as above. To be noted: P. falciparum in erythrocytes, SYBR Green DNA, 72 h; series mostly up to 28.7 µM. The gist of the method:
as §1

For the next experiment, the system named is CP201. Described as above. To be noted: P. falciparum in erythrocytes, SYBR Green DNA, 72 h; series mostly up to 28.7 µM. The gist of the method:
as §1

Another experiment concerns CP203. The description is as above. To be noted: P. falciparum in erythrocytes, SYBR Green DNA, 72 h; series mostly up to 28.7 µM. A digest of the protocol: as §1
A further experiment relates to CP247. The description is as above. To be noted: P. falciparum in erythrocytes, SYBR Green DNA, 72 h; series mostly up to 28.7 µM. The gist of the method: as §1
Another experiment has as its system CP291. The description is as above. To be noted: P. falciparum in erythrocytes, SYBR Green DNA, 72 h; series mostly up to 28.7 µM. The gist of the method:
as §1

The next experiment concerns DFO2036. The description is as above. To be noted: P. falciparum in erythrocytes, SYBR Green DNA, 72 h; series mostly up to 28.7 µM. The gist of the method:
as §1

A further experiment concerns P94_40. The description is as above. To be noted: P. falciparum in erythrocytes, SYBR Green DNA, 72 h; series mostly up to 28.7 µM. A digest of the protocol: as §1
A further experiment concerns TAB109. The description is as above. To be noted: P. falciparum in erythrocytes, SYBR Green DNA, 72 h; series mostly up to 28.7 µM. A digest of the protocol: as §1
The test system of the next experiment is TAB113. The experiment is described as above. To be noted: P. falciparum in erythrocytes, SYBR Green DNA, 72 h; series mostly up to 28.7 µM. The gist of the method: as §1
Experiment [2] is described as follows: qHTS for inhibitors of ER calcium dysfunction: SERCaMP assay screened against the NCATS CANVASS Library (AID 1347393). To be noted: SH-SY5Y GLuc-SERCaMP (Gaussia luciferase released on ER calcium loss) secretion, thapsigargin, luminescence; series mostly up to 76.6 µM. The gist of the method:
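qHTS in SH-SY5Y reporter cells: 16 h compound pretreatment, 4 h thapsigargin, then secreted Gaussia luciferase measured by luminescence.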

Experiment [3] can be described thus: qHTS for inhibitors of Wild type Zika virus screened against the NCATS CANVASS Library (AID 1347396). To be noted: Vero cells, Zika virus CPE, CellTiter-Glo, 72 h; series mostly up to 45.9 µM. The gist of the method:
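Luminescent CellTiter Glo read-out of virus-induced cytotoxicity, 72 h post-infection, in Vero 766 cells. Compounds were tested at 11 concentrations; uninfected, vehicle-treated wells defined 100% inhibition.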

The nature of experiment [4]: Viability qHTS for inhibitors of the SERCaMP assay screened against the NCATS CANVASS Library (AID 1347400). To be noted: SH-SY5Y SERCaMP cells viability, CellTiter-Glo, 48 h; series mostly up to 92.2 µM. A digest of the protocol: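 Seed SH-SY5Y-GLuc SERCaMP MJH297 cells at 1000 per well, incubate 4 h, add compounds across an 11-point range, incubate 48 h at 37C, then add CellTiter-Glo and read luminescence.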

Experiment [5] is described as follows: Redox Reaction Profiling qHTS: Assay Interference Panel against the NCATS CANVASS Library (AID 1347401). To be noted: resazurin-DTT redox cycling, fluorescence, 15 min; series mostly up to 57.1 µM. The gist of the method: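 Quantitative HTS over an 11-point series was run in HEPES pH 7.3 with 50 mM NaCl, 200 uM DTT and 5 uM resazurin. Initial and 15-min resorufin fluorescence readings were taken.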

Experiment [6] can be described thus: qHTS for inhibitors of Rabies Virus screened against the NCATS CANVASS Library (AID 1347402; calls by dose curve). To be noted: Rabies virus infection cell assay; series mostly up to 45.9 µM.
Experiment [7] can be described thus: qHTS for Antimalaria activity screened against the NCATS CANVASS Library (AID 1347380). To be noted: P. falciparum Dd2 growth, SYBR Green fluorescence, 72 h; series mostly up to 28.7 µM. A digest of the protocol:
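Compounds are titrated over 11 concentrations onto Dd2 parasite cultures (0.3% parasitemia, 2.5% hematocrit). Growth over 72 h at 37C in low oxygen is measured as SYBR Green DNA fluorescence after lysis.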

SMILES strings stand for the structures. Results filed as inconclusive are left out. A number with no mark means an inactive call. Active and inactive are the calls of the source. Unless noted, the call rests on the fitted dose curve; in most records, active means well fitted curve in the direction sought with a large enough effect; inconclusive means small, poorly fitted or top-dose-only effect, or another doubt; inactive means no such curve, though single readings can be large; an effect the other way counts as inactive or inconclusive.

Turning to `C[C@H](N)Cc1c[nH]c2ccc(O)cc12`, the activation in experiment [1] is -4.29%.

As to `NC[C@H](CP(=O)(O)O)c1ccc(Cl)cc1`, in experiment [1], the activation was -2.39%.

For the compound `CCN1C[C@]2(COC)[C@H](O)C[C@H](OC)[C@]34C1C([C@H](OC)[C@H]23)[C@]1(OC(C)=O)C2[C@@H](OC(=O)c3ccccc3)C(O)(C[C@H]24)[C@@H](OC)[C@@H]1O`, the Potency result with AS120, in the experiment with ATS189, in the experiment on CP185, in the experiment on CP191, in the experiment with CP192 and in the experiment on CP201 was “inactive” throughout. Also, the Potency result in the experiment with CP203, in the experiment with CP247, in the experiment with CP291, in the experiment with DFO2036, in the experiment with P94_40 and with TAB109 was “inactive” each time. In addition, the Potency result with TAB113 was “inactive”.

Turning to `CN1[C@@H]2CC[C@H]1CC(O[C@@H](c1ccccc1)c1ccc(Cl)cc1)C2` (stereo not given in full), in experiment [1], the activation is -9.36%.

As to `COC(=O)C1=C2Nc3ccccc3[C@@]23CCN2CC(C(C)=O)C1C[C@H]23` (stereo not given in full), the Potency in experiment [2] is 17.2 µM (active). For the same compound, the Potency entry in [3], in [4] and in [5] was “inactive” each time. Further, the compound was called inactive in experiment [6].

Take `CNCCc1c[nH]c2ccccc12`: in [1], the activation was -14%. In addition, the Potency result in [7], in experiment [2], in experiment [3], in experiment [4] and in experiment [5] was “inactive” each time. Further, the call in [6] was inactive.

Regarding `CNCCc1ccc(O)cc1`, the Potency result in experiment [2], in [3], in experiment [4] and in experiment [5] was “inactive” each time. Moreover, the outcome in [6] was inactive.

Turning to `CC[N@@+]1([O-])C[C@]2(C)CC[C@@H](O)[C@@]34C5C[C@H]6CC[C@@]5(C(C[C@H]23)C41)[C@H](O)[C@@]6(O)CO` (stereo not given in full), the Potency result in experiment [7], in experiment [2], in experiment [3], in experiment [4] and in [5] was “inactive” each time. Besides, the call in experiment [6] was inactive.

On to `CCC[C@H]1CC[C@H]2[C@H](C)CCC[C@H]2N1`, for which the Potency result in experiment [7], in [2], in experiment [3] and in experiment [4] was “inactive” in each case. Further, the compound was called inactive in [6].

Regarding `Cc1o[nH]c(=O)c1C[C@H](N)C(=O)O`, the activation in experiment [1] was 7.13%.

Regarding `CC(=O)N[C@H]1CCN2CCC[C@H]12`, the Potency entry in experiment [7], in experiment [2], in [3] and in experiment [4] was “inactive” throughout. Further, the Potency in experiment [5] was 63.2 µM (active). Moreover, the compound was classed as inactive in experiment [6].

Regarding `O=C(O)c1ccccc1-c1c2cc(Br)c(=O)cc-2oc2[c]([Hg])c(O)c(Br)cc12`, the Potency result in the experiment on AS120, with ATS189, with CP185, with CP191, in the experiment on CP192 and with CP201 was “inactive” throughout. For the same compound, the Potency entry in the experiment on CP203, with CP247, in the experiment with CP291, in the experiment with DFO2036, in the experiment with P94_40 and in the experiment with TAB109 was “inactive” in each case. In addition, the Potency result in the experiment with TAB113 is “inactive”.

For `CC(C)[C@@]1(NC(=O)[C@H]2CC3c4cccc5[nH]cc(c45)C[C@H]3N(C)C2)O[C@@]2(O)C3CCCN3C(=O)[C@@H](Cc3ccccc3)N2C1=O` (stereo not given in full), the Potency in the experiment on AS120 is 0.891 µM (active); in the experiment with ATS189 it was 2.82 µM (active); in the experiment on CP185, 10 µM (active); in the experiment with CP191, 5.01 µM (active); with CP192 it was 7.57 µM (active); with CP201, 10.7 µM (active). Besides, the Potency in the experiment with CP203 was 6.75 µM (active); with CP247 it was 8.91 µM (active); in the experiment on CP291, 10.7 µM (active); in the experiment with DFO2036 it was 7.08 µM (active); in the experiment on P94_40, 2 µM (active); with TAB109 it was 4.47 µM (active). The Potency in the experiment with TAB113 was 3.55 µM (active).

As to `COc1ccc(C23Oc4cc(OC)cc(OC)c4[C@](O)([C@H](c4ccccc4)C2C(=O)NCCCCNC(=O)c2ccccc2)[C@@H]3O)cc1` (stereo not given in full), the Potency entry in experiment [7], in experiment [3], in [4] and in experiment [5] was “inactive” throughout. The call in experiment [6] was inactive.

As to `CCN(CC)CCO[C@H]1CC[C@@]2(C)C(=CC[C@@H]3[C@H]2CC[C@]2(C)C(=O)CC[C@H]32)C1`, the Potency result in the experiment with AS120, with ATS189, in the experiment with CP185, in the experiment with CP191, in the experiment on CP192 and in the experiment on CP201 was “inactive” throughout. Besides, the Potency result in the experiment on CP203, with CP247, in the experiment with CP291, in the experiment on DFO2036, with P94_40 and in the experiment with TAB109 was “inactive” each time. Also, the Potency result in the experiment with TAB113 was “inactive”.
